Laboratory results published in PubChem BioAssay (NCI).
The panel holds about 83,000 compounds, 20% with a hit somewhere; the sample as a whole holds those more often.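 The endpoint reported here, percent growth, reads 100 for growth as untreated, 0 for no net growth and -100 for all cells dead.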 Unmarked numbers belong to inactive results. The source made the active and inactive calls. How the source made its calls: active means growth percent below 10; inactive means the rest.

Key:
Test in all cases: NCI-60 one-dose screen, 48 h (100 = growth as untreated, 0 = no growth, -100 = all killed)
Conditions in all cases: 10 µM unless noted
[1] = tested on: NCI-H23 lung
[2] = tested on: NCI-H226 lung
[3] = tested on: NCI-H322M lung
[4] = tested on: HOP-62 NSCLC
[5] = tested on: HOP-92 NSCLC
[6] = tested on: NCI-H522 lung
[7] = tested on: A549/ATCC NSCLC
[8] = tested on: 786-0 renal
[9] = tested on: COLO 205 colon
[10] = tested on: DU-145 prostate
[11] = tested on: K-562 leukemia
[12] = tested on: MALME-3M melanoma
[13] = tested on: MDA-MB-231 breast
[14] = tested on: RXF 393 renal
[15] = tested on: SF-268 CNS
[16] = tested on: SF-295 CNS
[17] = tested on: SF-539 CNS
[18] = tested on: UACC-257 melanoma
[19] = tested on: M14 melanoma

Row | SMILES | growth [1] | growth [2] | growth [3] | growth [4] | growth [5] | growth [6] | growth [7] | growth [8] | growth [9] | growth [10] | growth [11] | growth [12] | growth [13] | growth [14] | growth [15] | growth [16] | growth [17] | growth [18] | growth [19]
1 | N=C(N)c1ccc(-c2ccc(-c3cc(F)cc(F)c3)o2)nc1 | 87.8% | 86.6% | 96.4% | 78.4% | 59% | 99.1% | 94.8% | 95.6% | 63.4% | 104% | 15.9% | 97.3% | 78.3% | 75.2% | 90.8% | 95.9% | 88.4% | 115% | 94.7%
2 | Clc1cc(Cl)cc(Nc2ccc3c(OCCCN4CCOCC4)cccc3n2)c1 | 77% | 26.6% | 45.1% | 57.4% | 37.3% | 5.16% (active) | 25.6% | 54% | -53.4% (active) | 41.9% | -33.9% (active) | 71% | -24.6% (active) | 53.5% | 48.4% | 30.6% | 48.1% | 73.2% | 0.379% (active)
3 | Nc1c(Cl)cc(N=Nc2ccccc2)cc1Cl | 88% | 55.2% | 86.7% | 91.4% | 57.7% | 96.8% | 88.2% | 101% | 97.5% | 101% | 92.5% |  | 84.2% | 108% | 102% | 89.7% | 103% | 100% | 105%
4 | c1ccc2[nH]c(-c3ccc(Nc4nc(N5CCCCC5)nc(N5CCOCC5)n4)cc3)nc2c1 | 19.7% | 32.7% | 35% | -45.2% (active) | 43.3% | 9.25% (active) | 13.9% | -57.3% (active) | -61.3% (active) | 39% | -6.74% (active) | -50.2% (active) | 23.1% | -56.1% (active) | 33.8% | -51.4% (active) | 7.95% (active) |  | -24.5% (active)
5 | NC1=C(C/C(N)=N\O)C(c2ccccc2Cl)c2c(ccc3ccccc23)O1 (stereo not drawn) | 86.9% | 89.4% | 96.4% | 78.2% | 75.7% | 55.4% | 87.3% | 93.4% | 118% | 106% | 22.8% | 58.5% | 86.9% | 86.4% | 82.2% | 66.7% | 83.6% | 96.1% | 59.8%
6 | Cn1cnc2c1c(=O)n(CCC(=O)Nc1ccc(F)cc1)c(=O)n2C | 95.8% | 106% | 107% | 100% | 96.4% | 87.3% |  | 94.8% | 104% | 103% | 108% | 97.1% | 101% | 116% | 105% | 102% | 101% |  | 101%
7 | O=C(c1ccccc1)C(CN1CCOCC1)c1ccccc1 (stereo not drawn) | 65.3% | 40.1% | 84.7% | 81% |  | -51.3% (active) |  | 31% | 25.5% | 28.9% | 7.04% (active) | -3.82% (active) | 33.2% | 25.9% | 27% |  | 37.3% | 51.5% | 27.8%
8 | COC(=O)[C@@H]1[C@H]2C[C@H]3c4[nH]c5cc(OC)ccc5c4CCN3C[C@@H]2C[C@H](OC(=O)/C=C/c2ccnc(OC)c2)[C@H]1OC | 86.4% | 89.3% | 83.2% | 87% | 22.5% | 73.3% | 89% | 91.2% | 76.3% | 91.8% | 99.3% | 67.6% | -54.6% (active) | 92.4% | 84.1% |  | 90.1% | 78.3% | 93.2%
9 | CN1CCN(c2ccc3nc(-c4[nH]ncc4Nc4ncnc5c4OCCCN5)[nH]c3c2)CC1 | -53.9% (active) | -76.4% (active) | -67.3% (active) | -48.4% (active) | -29.3% (active) | -26.2% (active) | -63% (active) | -59.3% (active) | -72.5% (active) | -27.6% (active) | 7.54% (active) | -76.1% (active) | -37.8% (active) | -89.3% (active) | -51% (active) | -90.4% (active) | -86.7% (active) | -20.5% (active) | -74.9% (active)
